# Source: PubChem
# The full list was thinned out, with hits kept by preference.
# IDE exosite FP: exo-site inhibitors of human insulin-degrading enzyme | purified IDE, FL-6b probe fluorescence polarization; active compounds read low | actives 6.3% (n = 17,000) | P14735 | AID 1259349 | z-score at 20 µM;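 active = z-score of -3 or lower, meaning strong loss of probe binding signal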;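 also: His-tagged human IDE residues 42-1019 made in E. coli with 30 nM FL-6b probe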
# * marks the source's active call; other numbers are inactive results; ! = not confirmed by another sample.
SMILES,IDE exosite FP
COc1ccccc1NC(=O)N1C[C@H](O)COC[C@@H]2O[C@H](CC(=O)NCCc3ccncc3)CC[C@H]21,-0.0791
O=C(c1ccccc1)N1CC(=O)N2[C@H](C1)[C@H](c1ccc(C#Cc3ccccc3)cc1)[C@@H]2CO,-4.25*
C/C=C/c1ccc([C@@H]2[C@H](CO)N3C(=O)CN(S(=O)(=O)c4ccccc4)C[C@@H]23)cc1,0.427
CCCNC(=O)N1CC(=O)N2[C@H](CO)[C@@H](c3ccc(C#Cc4cccc(OC)c4)cc3)[C@@H]2C1,-2.99
O=C(CN1CCOCC1)N1CCCCN2[C@H](CO)[C@@H](c3ccc(Br)cc3)[C@@H]2C1,1.12
O=C(CC1CC1)N1CC(=O)N2[C@H](C1)[C@H](c1ccc(-c3cccnc3)cc1)[C@@H]2CO,0.432
CNC(=O)C[C@H]1CC[C@@H]2[C@H](COc3ccc(NC(=O)c4ccccc4F)cc3C(=O)N2C)O1,0.446
Cc1ccccc1-c1ccc([C@@H]2[C@H]3CN(C(=O)Nc4ccc(F)cc4)CCCCN3[C@H]2CO)cc1,-0.344
COc1ccc(C#Cc2ccc([C@H]3[C@H](CO)N4CCCCN(C)C[C@@H]34)cc2)cc1,0.0463
O=C(C1CCOCC1)N1CC(=O)N2[C@@H](CO)[C@H](c3ccc(C4=CCCC4)cc3)[C@@H]2C1,1.12
CCCNC(=O)N1C[C@@H]2N[C@H](C1)C2c1ccc(-c2cccnc2)cc1 (stereo partly specified),1.84
CCS(=O)(=O)N1CCCCN2[C@H](CO)[C@H](c3ccc(-c4ccccc4F)cc3)[C@H]2C1,-2.19
N#Cc1cccc(-c2ccc(C3[C@H]4CNC[C@@H]3N4Cc3ccc(F)cc3)cc2)c1 (stereo partly specified),3.02
Cc1ccccc1-c1ccc([C@H]2[C@@H](CO)N3C(=O)CN(C(=O)c4cccnc4)C[C@H]23)cc1,-17.2*
CCC(=O)N1[C@H](CO)[C@H](c2ccccc2-c2cccc(C)c2)[C@@H]1C#N,1.71
O=C(c1cccnc1)N1CCCCN2[C@H](CO)[C@H](c3ccc(C#Cc4cccnc4)cc3)[C@@H]2C1,-4.34*
O=C(C1CCOCC1)N1CC(=O)N2[C@H](CO)[C@@H](c3ccc(C#CC4CC4)cc3)[C@@H]2C1,-0.176
COc1cccc(C#Cc2ccc([C@@H]3[C@@H](CO)N4C(=O)CN(C(=O)c5ccccc5)C[C@H]34)cc2)c1,0.105
O=C(Cc1cccnc1)N1CC(=O)N2[C@H](CO)[C@@H](c3ccc(/C=C/c4ccccc4)cc3)[C@@H]2C1,-0.701
O=C(CC1CC1)N1CC(=O)N2[C@H](C1)[C@@H](c1ccc(/C=C/c3ccccc3)cc1)[C@@H]2CO,-2.05
COc1cccc(CN2CCCCN3[C@H](CO)[C@H](c4ccc(-c5cccc(C#N)c5)cc4)[C@@H]3C2)c1,0.952
O=C(C1CCCCC1)N1CC(=O)N2[C@H](CO)[C@@H](c3ccc(-c4ccccc4F)cc3)[C@H]2C1,-0.658
O=S(=O)(c1ccccc1)N1CCCCN2[C@H](CO)[C@H](c3ccc(-c4ccccc4)cc3)[C@H]2C1,4.04
COc1ccccc1-c1ccc([C@@H]2[C@@H](CO)N3CCCCN(C(=O)CN4CCOCC4)C[C@H]23)cc1,1.85
O=C(Nc1ccc(F)cc1)N1CC(=O)N2[C@H](CO)[C@H](c3ccc(C#Cc4ccccc4)cc3)[C@@H]2C1,-0.568
SMILES,IDE exosite FP
CCCC#Cc1ccc([C@@H]2[C@H]3CN(Cc4cncnc4)CCCCN3[C@H]2CO)cc1,2.86
O=C(NC1CCCC1)N1CCCCN2[C@H](CO)[C@@H](c3ccc(/C=C/c4ccccc4)cc3)[C@@H]2C1,-2.8
CCCC#Cc1ccc([C@@H]2[C@@H](CO)N3CCCCN(CC4CCOCC4)C[C@@H]23)cc1,-1.16
COc1ccccc1-c1ccc([C@@H]2[C@H](C#N)N(C(=O)C3CC3)[C@H]2CO)cc1,-5.92*
O=S(=O)(c1ccccc1)N1CCCCN2[C@@H](CO)[C@@H](c3ccc(C#Cc4cccnc4)cc3)[C@@H]2C1,1.63
CN(C)CC#Cc1ccc([C@H]2[C@H]3CN(C(=O)C4CCC4)CCCCN3[C@H]2CO)cc1,2.25
Cc1ccccc1S(=O)(=O)N1C[C@@H](O)COC[C@@H]2O[C@H](CC(=O)N3CCCCC3)CC[C@H]21,0.409
O=C(NC1CCCC1)N1CC(=O)N2[C@H](CO)[C@@H](c3ccc(-c4ccc(F)cc4)cc3)[C@H]2C1,2.42
O=C(Nc1ccccc1)N1CCCCN2[C@H](CO)[C@@H](c3ccc(C4=CCCCC4)cc3)[C@H]2C1,6.12
COc1cccc(S(=O)(=O)Nc2ccc3c(c2)C(=O)N(C)[C@H]2CC[C@@H](CC(=O)NCC4CCCCC4)O[C@H]2CO3)c1,-1.69
CCC(=O)N[C@@H]1CC[C@H](CC(=O)NCc2ccccc2F)O[C@@H]1CO,0.952
CCS(=O)(=O)N1CC(=O)N2[C@@H](CO)[C@H](c3ccc(C#CC4CC4)cc3)[C@@H]2C1,4.37
C/C=C/c1ccc([C@H]2[C@H](CO)N3C(=O)CN(Cc4ccccc4)C[C@@H]23)cc1,-0.128
C[C@@H]1CCn2cc(nn2)COC[C@H](Cc2ccccc2)NC1=O,0.0371
CN(C)CC(=O)N1[C@H](C#N)[C@@H](c2ccc(-c3ccccc3F)cc2)[C@@H]1CO,-2.65
COc1cccc(-c2ccc([C@@H]3[C@H]4CN(C(=O)NC(C)C)CCCCN4[C@H]3CO)cc2)c1,-8.03*
O=C(C1CCCC1)N1CC(=O)N2[C@H](CO)[C@@H](c3ccc(-c4ccccc4F)cc3)[C@H]2C1,2.79
O=C(Nc1cccc(F)c1)N1CCCCN2[C@H](CO)[C@@H](c3ccc(C#Cc4ccccc4)cc3)[C@H]2C1,0.565
N#Cc1cccc(-c2ccc([C@H]3[C@H](CO)N4CCCCN(C(=O)Nc5ccc(F)cc5)C[C@@H]34)cc2)c1,1.58
CCS(=O)(=O)N1CC(=O)N2[C@@H](CO)[C@H](c3ccc(-c4ccccc4F)cc3)[C@@H]2C1,2.24
O=C(NC1CCCCC1)N1CC(=O)N2[C@H](CO)[C@H](c3ccc(/C=C/c4ccccc4)cc3)[C@H]2C1,-6.74*
O=C(c1ccncc1)N1CCCCN2[C@@H](CO)[C@@H](c3ccc(-c4ccccc4)cc3)[C@@H]2C1,-0.957
COc1cccc(C#Cc2ccc([C@@H]3[C@H](CO)N4C(=O)CN(C(=O)c5ccncc5)C[C@@H]34)cc2)c1,-5.06*
COc1cccc(C#Cc2ccc([C@H]3[C@@H](CO)N4C(=O)CN(C(=O)Cc5ccccc5)C[C@H]34)cc2)c1,-4.64*
COCC#Cc1ccc([C@@H]2[C@@H](CO)N3C(=O)CN(C(=O)C4CCOCC4)C[C@H]23)cc1,0.854
O=C(c1ccccn1)N1CC(=O)N2[C@H](CO)[C@@H](c3ccc(C#Cc4ccccc4)cc3)[C@@H]2C1,-7.27*
C/C=C/c1ccc([C@H]2[C@@H](CO)N(S(C)(=O)=O)[C@@H]2CN(CCC)C(C)=O)cc1,-0.0249
